Here are results for 4 compounds from PubChem BioAssay (NCATS).

Results filed as inconclusive are left out. Active and inactive are the calls of the source. Unless noted, calls follow the shape of the dose curve; as a rule, active = well fitted curve in the direction sought with a large enough effect; inconclusive = small, poorly fitted or top-dose-only effect, or another doubt; inactive = no such curve, though single readings can be large; an effect the other way counts as inactive or inconclusive.

A short description of test [1]: NCATS anti-infectives library activity on the primary C. elegans qHTS viability assay (AID 1745855; calls by dose curve; also: potency is read from the fitted curve at half-maximal effect). In a few lines:
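Titration-based screen in worms: eggs hatched overnight in M9, L1 larvae fed TOP10 capsules in S medium with compound, incubated 21 °C for 7 days; fluorescent objects gated by size and intensity at days 0, 3 and 7.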

The target in test [2] is Glutathione peroxidase 1 (Homo sapiens) (UniProt P07203). In words: Primary qHTS Assay for Inhibitors of Recombinant Selenoprotein Glutathione Peroxidase 1 (GPX1) (AID 1845191). Also: nearly all actives have a fitted effect of over 65% in size. Put shortly:
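GPX1 10 nM, GR 100 nM, GSH 1 mM, NADPH 0.5 mM, CHP 0.5 mM (final). 30-min cpd preincubation, RT. Ex340/Em450 read t=0, t=15 min.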

Test [3] deals with Phospholipid hydroperoxide glutathione peroxidase GPX4 (Homo sapiens) (UniProt P36969). In words: Primary qHTS Assay for Inhibitors of Recombinant Selenoprotein Glutathione Peroxidase 4 (GPX4) (AID 1845192). Also: nearly all actives have a fitted effect of over 65% in size. Put shortly: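 qHTS, GR-coupled: GPX4 200 nM + cpd 30 min RT → GSH 1 mM, NADPH 0.5 mM, GR 100 nM → CHP 0.5 mM start; fluor 340/450 at t0 and t15 min; no-enzyme wells as control.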

Test [4] in a line: qHTS assay for small molecule antagonists of peroxisome proliferator-activated receptor delta signaling (AID 588535; active = well fitted inhibition curve with a large enough effect in the signal ratio, with a control signal flat, not every such curve was filed as active; the % refers to the signal ratio;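 as to max response: cells co-treated with a PPAR-delta agonist as stimulator during compound exposure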). To be noted: HEK293T PPARd-UAS-bla, beta-lactamase FRET ratio, 18 h; 460 nm channel. Put shortly:
(§1)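 Compounds tested in titration on PPAR-delta-UAS-bla HEK293T cells grown in charcoal/dextran-stripped serum (2%); beta-lactamase activity read via CCF4 emission at 460 and 530 nm.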

Test [5] concerns the target Peroxisome proliferator-activated receptor delta (Homo sapiens) (UniProt Q03181). The description is as above. In a few lines:
as §1

The target of test [6] is Peroxisome proliferator-activated receptor gamma (Homo sapiens) (UniProt P37231). In words: qHTS assay for small molecule agonists of peroxisome proliferator-activated receptor gamma signaling (AID 588536; active = well fitted curve in the direction sought with a large enough effect in the signal ratio, with a control signal flat, not every such curve was filed as active; the % refers to the signal ratio;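 also: 0% = DMSO basal wells and 100% = rosiglitazone at 2 µM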). Put shortly: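 Cells were plated and held 6–6.5 h at 37 C, then compounds were added as a titration series. After a further 16 h, CCF4 dye was loaded for 2 h at room temperature and emission at 460/530 nm recorded.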

Test [7] has the same target. In words: qHTS assay for small molecule antagonists of peroxisome proliferator-activated receptor gamma signaling (AID 588537; active = well fitted inhibition curve with a large enough effect in the signal ratio, with a control signal flat, not every such curve was filed as active; the % refers to the signal ratio;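 also: reporter cells co-stimulated with 50 nM rosiglitazone agonist during compound treatment; % of control where 0% means no effect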). Put shortly: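 HEK293 cells, PPAR-gamma-UAS-bla, 3000/well. Pre-incubation 6-6.5 h, 37 C. Compound titration with rosiglitazone 50 nM final, 16 h. CCF4 dye, 2 h RT, dual-emission fluorescence.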
Test [8] has as its target Vitamin D3 receptor (Homo sapiens) (UniProt P11473). Description: qHTS assay for small molecule antagonists of vitamin D receptor signaling (AID 588541; calls by dose curve;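 also: receptor activated by calcitriol during compound treatment; series mostly up to about 77 µM; % is scaled to controls: 0 for no effect and ±100 for the full control effect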). Put shortly:
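VDR-UAS-bla HEK293T cells (2000/well, 2% charcoal-stripped FBS) were treated with titrated compounds plus 1-alpha,25-dihydroxyvitamin D3 (50 nM or 3 nM final) for 16 h at 37 C. CCF4 beta-lactamase fluorescence was read; Hill fits gave IC50.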

Test [9] has the same target. Description: qHTS assay for small molecule agonists of vitamin D receptor signaling (AID 588543; calls by dose curve;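 also: 0% = DMSO basal and 100% = reference agonist control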). Put shortly:
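GeneBLAzer VDR-UAS-bla HEK293T cells in 2% charcoal-stripped FBS medium were dosed with compound titrations for 16 h at 37 °C; CCF4 β-lactamase readout (405 nm ex, 460/530 nm em). EC50 and efficacy from Hill fits, normalized to 50 nM calcitriol (100%) and DMSO (0%).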

The nature of test [10]: qHTS assay for small molecule agonists of retinoid X receptor alpha signaling (AID 588544; calls by dose curve;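 as to activation: 0% = DMSO basal wells and 100% = reference agonist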). To be noted: HEK293T RXRa-UAS-bla, beta-lactamase reporter, 18 h; 530 nm emission.
Test [11] addresses Retinoic acid receptor RXR-alpha (Homo sapiens) (UniProt P19793). The description is as above.
Test [12] deals with Thyroid hormone receptor beta (Homo sapiens) (UniProt P10828). In words: qHTS assay for small molecule agonists of thyroid hormone receptor beta signaling (AID 588545; calls by dose curve;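 also: 0% = DMSO only and 100% = 10 nM T3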). Put shortly:
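Beta-lactamase reporter activity under TR response element control is measured in HEK 293 cells after 18 hrs compound exposure. Signal is ratiometric CCF4 fluorescence, 460/530 nm.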

Test [13] can be described thus: qHTS assay for small molecule antagonists of retinoid X receptor alpha signaling (AID 588546).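 Also: cells stimulated with 9-cis-retinoic acid as agonist; % is scaled to controls: 0 for no effect and ±100 for the full control effect.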 To be noted: HEK293T RXRa-UAS-bla, beta-lactamase ratio, antagonist mode; measured here: W530 green channel, cytotoxicity proxy. In a few lines:
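Beta-lactamase reporter inhibition, read as CCF4 fluorescence ratio (ex 405, em 460/530 nm) after 2 h at RT. HEK293T UAS-bla cells, 2500/well, were stimulated with 9-cis-RA at 500 or 100 nM final alongside test compound for 18 h at 37 C.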

For test [14], the target named is Thyroid hormone receptor beta (Homo sapiens) (UniProt P10828). Description: qHTS assay for small molecule antagonists of thyroid hormone receptor beta signaling (AID 588547; active = well fitted inhibition curve with a large enough effect in the signal ratio, with a control signal flat, not every such curve was filed as active; the % refers to the signal ratio;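 also: cells stimulated with 0.4 nM T3 agonist during compound exposure; series mostly up to about 77 µM; % is scaled to controls: 0 for no effect and ±100 for the full control effect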). To be noted: TR-UAS-bla HEK293, beta-lactamase ratio, antagonist mode, 18 h. Put shortly:
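TR-UAS-bla GripTite HEK293 cells in 2% charcoal/dextran FBS medium were preincubated 4 h at 37 C, given compound (0.59 nM to 92 uM) plus 0.4 nM T3 (final) for 18 h, then CCF4 for 2 h at RT; Hill fit gave IC50.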

A short description of test [15]: qHTS assay for small molecule activators of the p53 signaling pathway (AID 651743; active = well fitted activation curve with a large enough effect in the signal ratio, not every such curve was filed as active; the % refers to the signal ratio; also: series mostly up to about 92 µM; % of control where 0% means no effect). To be noted: HCT-116 p53RE-bla, beta-lactamase FRET ratio, 16 h; activation: stronger effect = higher value. In a few lines: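 Here HCT-116 cells with an integrated p53-responsive beta-lactamase gene were incubated with compounds (16 hours, 37 C) after a 5-hour plating period; beta-lactamase activity was detected as fluorescence intensity via B/G FRET substrate.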

The nature of test [16]: qHTS assay for small molecule activators of the nuclear factor-kappa B (NF-kB) signaling pathway (AID 651749; active = well fitted activation curve with a large enough effect in the signal ratio; the % refers to the signal ratio; also: series mostly up to about 77 µM; % of control where 0% means no effect). As to conditions: NF-kB-bla ME-180 cells, beta-lactamase FRET ratio, 16 h; stronger effect = higher value. Put shortly:
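Beta-lactamase reporter expression, controlled by NF-kB response elements in ME-180 cells, was quantified fluorometrically via FRET disruption; cells at 2,000/well had been incubated with 23 nL test compound for 16 hr.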

Test [17] is described as follows: qHTS assay for environmental chemicals that activate the Aryl hydrocarbon Receptor (AhR) signaling pathway (AID 651777). Also: % of control where 0% means no effect; nearly all actives have a fitted effect of over 15% in size. To be noted: 1A2-DRE human hepatoma cells, luciferase, 24 h; activation: stronger effect = higher value. In a few lines: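 AhR activation is scored as a rise in luciferase from a stable DRE–CYP1A2 promoter construct in human hepatoma cells. Treatment lasts 24 hr at 37 C; detection uses One-Glo after 30 min at room temperature.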

Test [18] has as its target Peroxisome proliferator-activated receptor alpha (Homo sapiens) (UniProt Q07869). In words: qHTS assay for small molecule agonists of the peroxisome proliferator-activated receptor alpha (PPARalpha) signaling pathway (AID 651778). Also: % of control where 0% means no effect. To be noted: PathHunter PPARalpha complementation, chemiluminescence, 6 h; max response: stronger effect = higher value. Put shortly: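 Cells plated at 2,000/well and held overnight at 37 C, 5% CO2, then compound added by pin tool for 6 hr; after PathHunter detection reagent and 60 min at room temperature, chemiluminescence from enzyme complementation was read.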

The nature of test [19]: qHTS assay for small molecule agonists of the antioxidant response element (ARE) signaling pathway measured by Nrf2-dependant transcriptional activity (AID 720636; active = well fitted curve in the direction sought with a large enough effect in the repeat runs; an effect the other way counts as inactive or inconclusive; also: % of control where 0% means no effect). In a few lines:
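First, ARE-luc HepG2 cells attached for 6 hr at 37 C in 1% dialyzed FBS medium. Next, compound or DMSO was added and incubated 16 hr. Finally, ONE-Glo reagent was added and luminescence measured after 30 min.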

Test [20] in a line: qHTS assay for small molecule agonists of the antioxidant response element (ARE) signaling pathway measured by Nrf2-dependant transcriptional activity - cell viability counter screen (AID 720653; active = well fitted curve in the direction sought with a large enough effect in the repeat runs; an effect the other way counts as inactive or inconclusive; also: % is scaled to controls: 0 for no effect and ±100 for the full control effect). To be noted: ARE-bla HepG2 viability, CellTiter-Glo ATP luminescence, 16 h; max response: stronger effect = lower value. Put shortly: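 ARE-bla HepG2 cells (2,000/well) rested 5 hrs at 37C/5% CO2, then exposed to compounds in DMSO for 16 hrs. Viability was read in the same wells as intracellular ATP by luminescence, 30 min at room temperature after reagent addition.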

A short description of test [21]: qHTS assay for cell viability of HEK293 cells (AID 743288). Also: % is scaled to controls: 0 for no effect and ±100 for the full control effect; nearly all actives have a fitted effect of over 50% in size. As to conditions: ATP luminescence (CellTiter-Glo), 18 h; max response: stronger effect = lower value. Put shortly:
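After 18 h compound exposure at 37 C, parental HEK293 cells (2,000/well) are lysed with CellTiter-Glo and luminescence is read following 30 min at room temperature.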

Test [22] is described as follows: qHTS assay for cell viability of the p53RE-bla HCT-116 cell line (AID 743292). Also: % is scaled to controls: 0 for no effect and ±100 for the full control effect; nearly all actives have a fitted effect of over 55% in size. Put shortly: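 Quantitative high-throughput format: compounds in DMSO were pinned onto p53RE-bla HCT-116 cells (4,000/well) and incubated 16 h at 37 C. Total intracellular ATP, read by CellTiter-Glo luminescence, reflects viable cell number.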
Test [23] is described as follows: NCATS anti-infectives library activity on HEK293 viability as a counter-qHTS vs the C. elegans viability qHTS (AID 1745854). In a few lines:
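Compound titrations (final up to 41.7 uM) were incubated with HEK293 cells for 24 hr at 37C under 5% CO2. Viable cells were quantified with CellTiter-Glo after 10 min at ambient temperature.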

Test [24] concerns the target Nuclear receptor subfamily 1 group I member 2 (Rattus norvegicus) (UniProt Q9R1A7). Description: qHTS assay for small molecule activators of the rat pregnane X receptor (rPXR) signaling pathway (AID 651751; call rule not given here; also: 0% is about no effect). As to conditions: rPXR reporter cells, luciferase (One-Glo), 24 h.
The nature of test [25]: qHTS assay for small molecule activators of the human pregnane X receptor (PXR) signaling pathway (AID 720659; call rule not given here; also: 0% is about no effect).
For test [26], the target named is Androgen receptor (Homo sapiens) (UniProt P10275). Description: qHTS assay for small molecule antagonists of androgen receptor signaling (AID 588516; active = well fitted curve in the direction sought with a large enough effect in the signal ratio, with a control signal flat, not every such curve was filed as active; the % refers to the signal ratio; also: % is scaled to controls: 0 for no effect and ±100 for the full control effect). Put shortly:
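AR-UAS-bla-GripTite HEK 293 cells (2000/well, 5 h at 37 C) received compound titrations, then R1881 at 10 nM final; after 16 h at 37 C, CCF4 dye 2 h RT, beta-lactamase fluorescence read; IC50 from Hill fits.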

Test [27] addresses Glucocorticoid receptor (Homo sapiens) (UniProt P04150). Description: qHTS assay for small molecule agonists of glucocorticoid receptor signaling (AID 588532; active = well fitted curve in the direction sought with a large enough effect in the signal ratio, with a control signal flat; the % refers to the signal ratio;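 also: 100% = dexamethasone at 0.1 µM and 0% = DMSO only wells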). To be noted: HeLa MMTV-bla, beta-lactamase ratio, agonist, 18 h; stronger effect = higher value; percent of dexamethasone control, DMSO zero. Put shortly: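 Titration series, up to 92 uM, applied to GRE-bla HeLa cells for 18 h at 37 C. Detection by CCF4 FRET substrate after 2 h at RT.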

Test [28] in a line: qHTS assay for small molecule agonists of the antioxidant response element (ARE) signaling pathway (AID 651741; active = well fitted activation curve with a large enough effect in the signal ratio; the % refers to the signal ratio; also: potency is read from the fitted curve at half-maximal effect). Put shortly:
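Beta-lactamase reporter expression driven by the antioxidant response element in HepG2 cells was detected by fluorescence with LiveBLAzer B/G FRET substrate (2 h, room temperature) following 16 h compound treatment at 37 C.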

Phospholipid hydroperoxide glutathione peroxidase GPX4 (Homo sapiens), sequence (P36969 whole entry, looked up): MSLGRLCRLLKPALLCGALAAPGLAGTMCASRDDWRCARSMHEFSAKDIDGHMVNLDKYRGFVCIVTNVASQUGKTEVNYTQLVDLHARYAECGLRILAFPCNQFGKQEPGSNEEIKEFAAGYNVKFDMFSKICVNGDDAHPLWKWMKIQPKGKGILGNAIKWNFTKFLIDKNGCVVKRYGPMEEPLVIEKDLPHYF
Peroxisome proliferator-activated receptor gamma (Homo sapiens), sequence (P37231 whole entry, looked up): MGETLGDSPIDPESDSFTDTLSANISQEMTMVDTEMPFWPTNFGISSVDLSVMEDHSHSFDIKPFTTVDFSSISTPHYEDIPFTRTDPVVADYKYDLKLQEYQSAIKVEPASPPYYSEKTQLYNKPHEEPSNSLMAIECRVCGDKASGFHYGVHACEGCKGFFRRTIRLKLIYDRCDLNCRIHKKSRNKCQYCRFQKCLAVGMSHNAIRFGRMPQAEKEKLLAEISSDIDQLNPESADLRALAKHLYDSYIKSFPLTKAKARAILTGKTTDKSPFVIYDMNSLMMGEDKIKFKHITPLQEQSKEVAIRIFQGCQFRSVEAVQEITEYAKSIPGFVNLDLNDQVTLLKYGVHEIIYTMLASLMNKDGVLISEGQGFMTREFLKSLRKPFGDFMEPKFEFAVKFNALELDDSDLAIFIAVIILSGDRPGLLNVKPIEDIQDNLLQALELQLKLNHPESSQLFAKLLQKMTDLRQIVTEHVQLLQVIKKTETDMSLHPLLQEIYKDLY
Thyroid hormone receptor beta (Homo sapiens), sequence (P10828 whole entry, looked up): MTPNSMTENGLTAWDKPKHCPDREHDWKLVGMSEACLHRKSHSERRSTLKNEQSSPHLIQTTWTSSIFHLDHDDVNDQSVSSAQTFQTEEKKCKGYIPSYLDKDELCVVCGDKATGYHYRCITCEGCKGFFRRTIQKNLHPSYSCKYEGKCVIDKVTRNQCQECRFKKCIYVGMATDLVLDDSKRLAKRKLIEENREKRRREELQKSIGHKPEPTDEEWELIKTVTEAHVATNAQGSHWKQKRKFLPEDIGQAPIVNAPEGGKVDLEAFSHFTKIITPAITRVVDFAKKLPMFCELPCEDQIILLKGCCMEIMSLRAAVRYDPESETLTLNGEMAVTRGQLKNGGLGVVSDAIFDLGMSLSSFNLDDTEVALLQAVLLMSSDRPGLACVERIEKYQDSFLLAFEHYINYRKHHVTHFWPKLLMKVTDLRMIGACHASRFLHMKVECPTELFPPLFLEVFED
Nuclear receptor subfamily 1 group I member 2 (Rattus norvegicus), sequence (Q9R1A7 whole entry, looked up): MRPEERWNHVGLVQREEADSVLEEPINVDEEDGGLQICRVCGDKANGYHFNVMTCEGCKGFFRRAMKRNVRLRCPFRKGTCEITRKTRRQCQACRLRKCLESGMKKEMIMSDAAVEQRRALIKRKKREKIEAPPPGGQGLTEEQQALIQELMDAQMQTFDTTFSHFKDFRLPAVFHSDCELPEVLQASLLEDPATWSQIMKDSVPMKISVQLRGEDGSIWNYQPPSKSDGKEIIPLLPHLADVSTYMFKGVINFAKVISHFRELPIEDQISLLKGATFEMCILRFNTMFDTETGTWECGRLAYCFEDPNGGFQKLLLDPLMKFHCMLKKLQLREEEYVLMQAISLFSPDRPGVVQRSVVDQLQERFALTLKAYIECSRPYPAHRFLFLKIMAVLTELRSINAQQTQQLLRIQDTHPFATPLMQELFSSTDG
Vitamin D3 receptor (Homo sapiens), sequence (P11473 whole entry, looked up): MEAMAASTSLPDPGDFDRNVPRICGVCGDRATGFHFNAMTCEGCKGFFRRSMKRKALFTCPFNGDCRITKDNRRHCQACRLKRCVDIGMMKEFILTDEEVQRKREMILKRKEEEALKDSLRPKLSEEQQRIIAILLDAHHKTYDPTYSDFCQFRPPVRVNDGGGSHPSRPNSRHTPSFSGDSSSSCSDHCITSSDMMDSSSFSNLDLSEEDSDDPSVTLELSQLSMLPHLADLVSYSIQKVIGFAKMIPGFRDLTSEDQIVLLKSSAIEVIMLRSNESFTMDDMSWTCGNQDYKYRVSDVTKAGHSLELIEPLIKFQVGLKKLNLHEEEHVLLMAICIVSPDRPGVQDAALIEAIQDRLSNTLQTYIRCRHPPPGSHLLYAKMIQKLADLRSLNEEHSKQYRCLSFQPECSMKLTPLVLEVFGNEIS
Peroxisome proliferator-activated receptor delta (Homo sapiens), sequence (Q03181 whole entry, looked up): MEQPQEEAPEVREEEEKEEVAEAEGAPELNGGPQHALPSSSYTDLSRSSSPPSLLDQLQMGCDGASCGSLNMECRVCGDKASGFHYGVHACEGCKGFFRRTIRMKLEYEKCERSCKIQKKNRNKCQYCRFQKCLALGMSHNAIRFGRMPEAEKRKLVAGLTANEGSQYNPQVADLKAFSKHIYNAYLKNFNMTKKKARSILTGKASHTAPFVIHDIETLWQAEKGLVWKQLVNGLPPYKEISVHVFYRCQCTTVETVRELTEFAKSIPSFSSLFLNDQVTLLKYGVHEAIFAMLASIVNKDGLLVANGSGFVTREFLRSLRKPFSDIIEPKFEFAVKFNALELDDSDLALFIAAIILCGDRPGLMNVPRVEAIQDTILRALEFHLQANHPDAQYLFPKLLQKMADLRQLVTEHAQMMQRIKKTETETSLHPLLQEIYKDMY
Peroxisome proliferator-activated receptor alpha (Homo sapiens), sequence (Q07869 whole entry, looked up): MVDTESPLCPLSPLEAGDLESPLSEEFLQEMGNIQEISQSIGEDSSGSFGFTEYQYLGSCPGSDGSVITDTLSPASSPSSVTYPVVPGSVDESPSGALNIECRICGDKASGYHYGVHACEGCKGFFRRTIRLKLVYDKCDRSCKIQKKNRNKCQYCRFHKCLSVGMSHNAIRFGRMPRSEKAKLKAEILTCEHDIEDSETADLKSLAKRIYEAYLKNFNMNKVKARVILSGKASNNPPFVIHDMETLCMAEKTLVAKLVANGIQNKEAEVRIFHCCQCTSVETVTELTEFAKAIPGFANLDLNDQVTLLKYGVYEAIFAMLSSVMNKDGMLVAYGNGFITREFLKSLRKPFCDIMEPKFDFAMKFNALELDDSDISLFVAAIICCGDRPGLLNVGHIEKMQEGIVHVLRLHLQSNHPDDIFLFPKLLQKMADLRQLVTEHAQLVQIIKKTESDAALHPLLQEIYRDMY
Glutathione peroxidase 1 (Homo sapiens), sequence (P07203 whole entry, looked up): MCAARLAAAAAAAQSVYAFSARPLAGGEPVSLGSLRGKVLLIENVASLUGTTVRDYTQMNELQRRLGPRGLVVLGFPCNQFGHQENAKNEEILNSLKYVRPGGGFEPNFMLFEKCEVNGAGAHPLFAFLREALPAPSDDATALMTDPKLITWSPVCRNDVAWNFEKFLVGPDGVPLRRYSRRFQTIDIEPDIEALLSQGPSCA
Androgen receptor (Homo sapiens), sequence (P10275 whole entry, looked up): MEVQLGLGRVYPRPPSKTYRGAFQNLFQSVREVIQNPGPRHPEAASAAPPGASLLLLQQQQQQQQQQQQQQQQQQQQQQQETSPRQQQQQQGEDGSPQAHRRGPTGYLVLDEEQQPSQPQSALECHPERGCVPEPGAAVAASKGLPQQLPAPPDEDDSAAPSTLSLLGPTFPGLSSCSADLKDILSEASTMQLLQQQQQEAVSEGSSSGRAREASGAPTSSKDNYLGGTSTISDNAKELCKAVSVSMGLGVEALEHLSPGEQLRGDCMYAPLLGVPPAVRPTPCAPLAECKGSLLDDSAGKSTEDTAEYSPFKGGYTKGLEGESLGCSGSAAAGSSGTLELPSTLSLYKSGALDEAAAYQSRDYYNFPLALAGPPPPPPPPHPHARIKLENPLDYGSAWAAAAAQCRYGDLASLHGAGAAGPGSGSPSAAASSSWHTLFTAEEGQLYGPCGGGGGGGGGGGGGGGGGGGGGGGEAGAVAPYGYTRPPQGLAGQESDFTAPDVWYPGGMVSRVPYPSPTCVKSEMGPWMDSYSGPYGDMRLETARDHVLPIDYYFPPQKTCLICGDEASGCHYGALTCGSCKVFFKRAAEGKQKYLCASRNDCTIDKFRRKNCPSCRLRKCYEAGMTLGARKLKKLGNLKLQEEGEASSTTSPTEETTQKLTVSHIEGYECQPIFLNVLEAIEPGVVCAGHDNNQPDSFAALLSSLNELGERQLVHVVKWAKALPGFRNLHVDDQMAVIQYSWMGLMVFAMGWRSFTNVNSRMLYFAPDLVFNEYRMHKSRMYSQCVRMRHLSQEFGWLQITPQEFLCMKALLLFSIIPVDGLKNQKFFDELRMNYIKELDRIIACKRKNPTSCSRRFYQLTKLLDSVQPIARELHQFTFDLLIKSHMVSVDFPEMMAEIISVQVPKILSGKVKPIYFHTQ
Retinoic acid receptor RXR-alpha (Homo sapiens), sequence (P19793 whole entry, looked up): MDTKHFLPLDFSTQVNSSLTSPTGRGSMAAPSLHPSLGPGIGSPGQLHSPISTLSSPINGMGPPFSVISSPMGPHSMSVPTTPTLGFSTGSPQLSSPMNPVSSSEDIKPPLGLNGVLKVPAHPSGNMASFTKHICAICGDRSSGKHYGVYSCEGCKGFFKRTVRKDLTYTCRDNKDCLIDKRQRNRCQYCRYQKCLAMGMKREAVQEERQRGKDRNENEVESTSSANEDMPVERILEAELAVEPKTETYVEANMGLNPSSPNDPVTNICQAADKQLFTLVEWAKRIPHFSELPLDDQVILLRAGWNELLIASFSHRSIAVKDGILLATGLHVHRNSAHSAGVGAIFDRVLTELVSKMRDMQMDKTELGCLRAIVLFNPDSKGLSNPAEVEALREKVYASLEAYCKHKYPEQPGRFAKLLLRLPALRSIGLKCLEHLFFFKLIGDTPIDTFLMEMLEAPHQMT

On to `CC(C)C[C@H](NC(=O)CNC(=O)c1cc(Cl)ccc1Cl)B1OC(=O)C(CC(=O)O)(CC(=O)O)O1`, for which the Potency in test [1] was 1.63 µM (active). In addition, the Potency entry in [2] and in [3] was “inactive” each time.

With `C[Si](C)(C)O[Si](C)(C)O[Si](C)(C)C`, the max response is 25.8% in test [4]; -9.58% in [10]; -9.81% in [13]; 0.325% (inactive) in [18]; 4.82% (inactive) in test [20]; -3.28% (inactive) in test [21]. The max response in test [24] is 0.588% (inactive). Moreover, the Potency entry in [5], in test [19], in [22], in test [23], in [2] and in [3] was “inactive” throughout. For the same compound, the result in test [6], in [7], in test [8], in test [9], in test [11] and in [12] was inactive. In addition, the compound was called inactive in test [25]. In test [14], the activity change % (negative = inhibition) is -8.82% (inactive). Besides, the results for the activation in [15], in test [16] and in [17] were -8.05% (inactive), -3.32% (inactive) and -0.707% (inactive), respectively.

As for `CCC(CC)[C@H](NC(C)=O)[C@@H]1[C@H](O)[C@@H](C(=O)O)C[C@H]1N=C(N)N`, the activity change, negative = cytotoxicity in [23] is -6.87% [at 0.334 µM] (inactive). For the same compound, the activity change, negative = inhibition in test [3] was -9.13% [at 0.409 µM] (inactive).

Take `O=C(Nc1ccccc1)c1ccccc1O`: the compound was classed as inactive in test [26], in test [6], in [7] and in test [12]. Besides, the activation was 2.18% (inactive) in test [27] and 20.6% (inactive) in test [15]. Besides, the max response in test [4] is -6.49%; in [18], -0.0723% (inactive); in test [24], -1.47% (inactive). Besides, the Potency entry in test [5] and in test [23] was “inactive” throughout. The Potency in [28] was 15.4 µM (active).
